PABP1 MLLE inh = inhibitors of microRNA-mediated deadenylation, human PABP1 MLLE binding | P11940 | GST-MLLE / FITC-PAM2 fluorescence polarization | inhibition, % at 20 µM | 360,000 tested, 0.36% active | AID 588489; in the data active = inhibition above about 35%, passing the limit was not always enough
Target sequence (P11940 whole entry, looked up): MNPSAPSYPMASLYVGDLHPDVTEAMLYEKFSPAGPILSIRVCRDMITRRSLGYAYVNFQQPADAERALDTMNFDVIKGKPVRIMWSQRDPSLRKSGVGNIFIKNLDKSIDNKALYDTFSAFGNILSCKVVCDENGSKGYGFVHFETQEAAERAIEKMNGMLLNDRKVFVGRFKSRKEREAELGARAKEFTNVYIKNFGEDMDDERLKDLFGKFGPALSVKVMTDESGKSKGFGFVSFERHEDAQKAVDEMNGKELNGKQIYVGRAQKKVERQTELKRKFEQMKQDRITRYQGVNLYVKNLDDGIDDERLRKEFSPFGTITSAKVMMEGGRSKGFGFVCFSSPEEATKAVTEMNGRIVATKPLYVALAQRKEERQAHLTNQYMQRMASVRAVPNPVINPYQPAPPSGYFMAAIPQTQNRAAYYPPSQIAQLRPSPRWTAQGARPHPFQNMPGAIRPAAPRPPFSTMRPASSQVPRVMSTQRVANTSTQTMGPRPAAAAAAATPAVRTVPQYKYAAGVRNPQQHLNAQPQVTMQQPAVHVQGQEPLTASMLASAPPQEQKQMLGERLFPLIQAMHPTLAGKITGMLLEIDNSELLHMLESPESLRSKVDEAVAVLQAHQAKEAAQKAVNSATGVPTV
PABP polyA inh = PABP-poly(A) binding inhibition; calls only at 35 µM; 290,000 tested, 1% active; PABP-poly(A) RNA binding, fluorescence polarization; P11940;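 also: calls also rest on retests at 20 µM and on dose response follow-up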
HMGR II inh = E. faecalis class II HMG-CoA reductase inhibition; AID 1066; 190,000 tested, 0.41% active; inhibition, % at 10 µM; purified E. faecalis HMGR, NADPH absorbance 340 nm kinetic;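 active = inhibition above a set limit, the median over all tested compounds plus 3 SD, cut at about 9.5% in these data; inconclusive = no clear call, values can overlap the other calls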;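 also: enzyme runs in reverse so mevalonate oxidation gives rising NADPH absorbance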
PHOSPHO1 inh = blocks human PHOSPHO1 phosphatase activity; Q8TCT1; recombinant PHOSPHO1, absorbance phosphatase assay; inhibition, % at 13.3 µM; 290,000 tested, 1.1% active; AID 1565; in the data active = inhibition above about 60%
eIF4H FP inh = inhibitors of RNA binding by human eIF4H; Q15056; eIF4H fluorescence polarization binding assay; inhibition, % at 35 µM; 290,000 tested, 0.94% active;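 also: calls also rest on retests at 20 µM and on dose response follow-up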
A number is an active result. Hits are enriched below; roughly 2.4% of the tested compounds scored in any of these assays. Unless noted, no rule for the calls is given here.

`CSc1nc(N)c(NC(=O)c2ccc(Br)o2)c(=O)[nH]1` gave PABP1 MLLE inh inactive, PABP polyA inh inactive, PHOSPHO1 inh 66 and eIF4H FP inh inactive.
Screening COc1ccc(-n2nnnc2CNC(=O)c2c(-c3ccccc3Cl)noc2C)cc1 returned PABP1 MLLE inh inactive.
Oc1ccc(-c2cn3c(n2)SCC3)cc1 was read as PABP1 MLLE inh inactive, PABP polyA inh inactive, HMGR II inh inactive, PHOSPHO1 inh 98 and eIF4H FP inh inactive.
For O=C(NNC(=O)C1C2CCC(C2)C1C(=O)O)c1ccc(Br)o1 (configuration not stated) the results were PABP polyA inh active, HMGR II inh inactive, PHOSPHO1 inh inactive and eIF4H FP inh inactive.
Screening Cc1cc(C)c2nc3sc(=Cc4ccc(-c5ccccc5C(=O)O)o4)c(=O)n3c2c1 returned PABP1 MLLE inh inactive.
`OCC[C@@H]1C[C@H](O)[C@@H](O)[C@@]2(OCCc3cc(Cl)ccc32)O1` gave PABP1 MLLE inh inactive.
Screening COc1ccc(CC(=O)OCc2cc3ccc(C)cc3[nH]c2=O)cc1 returned PABP1 MLLE inh inactive, PABP polyA inh inactive, HMGR II inh inactive, PHOSPHO1 inh 61.4 and eIF4H FP inh inactive.
CCc1nc2oc3cc(OC)ccc3c(=O)c2c(=O)n1Cc1ccco1 was read as PABP1 MLLE inh inactive, PABP polyA inh active, HMGR II inh inactive, PHOSPHO1 inh inactive and eIF4H FP inh 51.7.
`CC(=O)c1ccc2c(c1)C1C=CCC1C(C(=O)O)N2` (configuration not stated) gave PABP1 MLLE inh inactive, PABP polyA inh active, HMGR II inh inactive, PHOSPHO1 inh inactive and eIF4H FP inh 101.1.
`CN(c1ccccc1)S(=O)(=O)c1nnc(NC(=O)C2CCCCC2)s1` gave PABP1 MLLE inh inactive, PABP polyA inh inactive, PHOSPHO1 inh 70 and eIF4H FP inh inactive.
Screening Cc1cc(C(=O)CSc2nnc(N)s2)c(C)n1CCc1ccc(Cl)cc1 returned PABP1 MLLE inh inactive, PABP polyA inh inactive, HMGR II inh inactive, PHOSPHO1 inh 74 and eIF4H FP inh inactive.
Screening CCOC(=O)C1=C(C)N(C)C(=O)NC1c1cc2c(cc1[N+](=O)[O-])OCO2 (configuration not stated) returned PABP1 MLLE inh inactive, PABP polyA inh active, HMGR II inh inactive, PHOSPHO1 inh inactive and eIF4H FP inh 93.
For Cc1ccc(/C=C2/Sc3ccc(C(=O)N4CCN(C)CC4)cc3NC2=O)cc1 the results were PABP1 MLLE inh 45.6, PABP polyA inh active, PHOSPHO1 inh inactive and eIF4H FP inh inactive.
For O=C(CSc1ccc2nnc(-c3cccc(F)c3)n2n1)NCc1ccco1 the results were PABP1 MLLE inh inactive, PABP polyA inh inactive, HMGR II inh inactive, PHOSPHO1 inh 64.6 and eIF4H FP inh inactive.
COc1cc2[nH]c(=S)n(NC(=O)c3ccccc3)c(=O)c2cc1OC was read as PABP1 MLLE inh 35.7, PABP polyA inh inactive, HMGR II inh inactive, PHOSPHO1 inh inactive and eIF4H FP inh inactive.
`O=C1CCc2cc(S(=O)(=O)N3CCCCC3)cc3c2N1CC3` gave PABP1 MLLE inh inactive.
Screening CCOC(=O)/C=C1\SC(C)C(=O)N1CC(=O)N(CCC#N)c1ccccc1 (configuration not stated) returned PABP1 MLLE inh inactive.
For S=C(NCc1ccc2[nH]c3c(c2c1)CCCC3)Nc1ccccc1 the results were PABP1 MLLE inh inactive, PABP polyA inh inactive, HMGR II inh 9.8, PHOSPHO1 inh inactive and eIF4H FP inh inactive.
Screening O=C1CC(c2ccccc2)CC(=O)C1Sc1ccc(Cl)cc1 (configuration not stated) returned PABP1 MLLE inh 42.1, PABP polyA inh inactive, HMGR II inh inactive, PHOSPHO1 inh inactive and eIF4H FP inh inactive.
Screening CCc1nnc(NC(=O)c2c(O)c3cccc4c3n(c2=O)CC4)s1 returned PABP polyA inh inactive, PHOSPHO1 inh inactive and eIF4H FP inh inactive.
Screening Cc1ccc(-c2ccc(OC(=O)c3ccc(=O)[nH]c3)c(C)c2)cc1 returned PABP1 MLLE inh inactive, PABP polyA inh inactive, PHOSPHO1 inh inactive and eIF4H FP inh inactive.
For O=C(Nc1nnc(SCC(=O)N2CCCCC2)s1)c1ccccc1F the results were PABP1 MLLE inh inactive, PABP polyA inh inactive, PHOSPHO1 inh inactive and eIF4H FP inh inactive.
Screening COc1cc([N+](=O)[O-])ccc1-c1ccc(C(=O)Nc2ccc(NC(C)=O)cc2)o1 returned PABP1 MLLE inh inactive, PABP polyA inh inactive, HMGR II inh inactive, PHOSPHO1 inh inactive and eIF4H FP inh inactive.
For COCCNC(=O)C1(C)CCCN(C(=O)c2ccc(OC)c(OC)c2)C1 (configuration not stated) the results were PABP1 MLLE inh inactive.
Cc1sc2ncnc(SCC#N)c2c1C was read as PABP1 MLLE inh inactive, PABP polyA inh inactive, HMGR II inh inactive, PHOSPHO1 inh inactive and eIF4H FP inh 36.6.
O=C1CC(=O)OC(c2ccc([N+](=O)[O-])cc2)O1 was read as PABP1 MLLE inh inactive.
